Data published in publication PMC7862700, “An all-to-all approach to the identification of sequence-specific readers for epigenetic DNA modifications on cytosine”.

Tests used:
Test in all cases: DAPPL (digital affinity profiling via proximity ligation, sequencing); 10 mM Tris-HCl pH 7.5, 50 mM NaCl, 1 mM DTT, 4% glycerol, room temperature, 30 min; GST-TFs on glutathione beads, 16-mer random dsDNA library, 0.1% formaldehyde crosslink after washing; high values mean tight binding
Details in all cases: protein: recombinant; tags: N-terminal GST; dsDNA, one strand shown
ELK1 = target: T1, ELK1 (Homo sapiens, UniProt P19419 1-428)
T1 sequence: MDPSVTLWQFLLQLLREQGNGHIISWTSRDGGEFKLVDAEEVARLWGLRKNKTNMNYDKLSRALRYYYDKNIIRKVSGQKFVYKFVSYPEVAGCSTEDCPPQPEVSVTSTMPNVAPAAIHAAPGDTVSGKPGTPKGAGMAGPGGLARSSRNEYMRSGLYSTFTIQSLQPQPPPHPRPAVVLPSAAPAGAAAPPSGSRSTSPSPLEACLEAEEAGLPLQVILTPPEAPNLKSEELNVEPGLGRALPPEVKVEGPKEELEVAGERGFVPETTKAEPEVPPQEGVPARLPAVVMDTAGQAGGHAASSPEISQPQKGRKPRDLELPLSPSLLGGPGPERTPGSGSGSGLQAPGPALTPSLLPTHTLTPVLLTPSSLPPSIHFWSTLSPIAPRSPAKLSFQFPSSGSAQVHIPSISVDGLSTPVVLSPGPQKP
In short: (§1)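 GST fusions of human transcription factors were expressed in yeast and captured with glutathione beads. Once given DNA barcodes and pooled alongside a tag-only sample, they were incubated for 30 min at room temperature with 200 nmole of a random double-stranded 16-mer DNA library in Tris/NaCl/DTT/glycerol buffer, then washed, crosslinked (0.1% formaldehyde), proximity-ligated, PCR-amplified and sequenced on an Illumina NextSeq500. The binding signal of each hexamer is its read frequency for a factor divided by its frequency for the tag-only sample.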

GABPA = target: T2, GABPA (Homo sapiens, UniProt Q06546 1-454)
T2 sequence: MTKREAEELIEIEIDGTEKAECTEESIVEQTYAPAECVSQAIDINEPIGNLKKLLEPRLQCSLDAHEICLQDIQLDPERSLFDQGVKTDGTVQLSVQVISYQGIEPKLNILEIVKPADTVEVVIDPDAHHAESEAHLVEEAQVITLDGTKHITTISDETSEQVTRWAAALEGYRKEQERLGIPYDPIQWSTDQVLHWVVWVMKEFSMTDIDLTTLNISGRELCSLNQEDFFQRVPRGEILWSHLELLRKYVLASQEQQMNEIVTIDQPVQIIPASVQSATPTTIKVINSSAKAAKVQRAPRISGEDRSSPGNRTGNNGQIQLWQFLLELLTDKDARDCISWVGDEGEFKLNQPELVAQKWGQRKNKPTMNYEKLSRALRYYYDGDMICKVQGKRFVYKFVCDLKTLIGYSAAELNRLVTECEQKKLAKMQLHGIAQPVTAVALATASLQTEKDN
In short: as §1

ELF1 = ELF1 (Homo sapiens, UniProt P32519 1-619)
In short: as §1

EHF = target: T3, EHF (Homo sapiens, UniProt Q9NZC4 1-300)
T3 sequence: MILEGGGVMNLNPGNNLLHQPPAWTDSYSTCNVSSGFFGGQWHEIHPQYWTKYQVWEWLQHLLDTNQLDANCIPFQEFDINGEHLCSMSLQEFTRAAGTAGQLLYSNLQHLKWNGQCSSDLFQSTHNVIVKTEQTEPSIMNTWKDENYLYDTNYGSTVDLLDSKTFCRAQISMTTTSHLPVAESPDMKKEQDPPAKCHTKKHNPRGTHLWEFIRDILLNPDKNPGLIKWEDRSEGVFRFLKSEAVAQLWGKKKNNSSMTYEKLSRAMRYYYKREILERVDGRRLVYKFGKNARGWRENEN
In short: as §1

ELK3 = target: T4, ELK3 (Homo sapiens, UniProt P41970 1-407)
T4 sequence: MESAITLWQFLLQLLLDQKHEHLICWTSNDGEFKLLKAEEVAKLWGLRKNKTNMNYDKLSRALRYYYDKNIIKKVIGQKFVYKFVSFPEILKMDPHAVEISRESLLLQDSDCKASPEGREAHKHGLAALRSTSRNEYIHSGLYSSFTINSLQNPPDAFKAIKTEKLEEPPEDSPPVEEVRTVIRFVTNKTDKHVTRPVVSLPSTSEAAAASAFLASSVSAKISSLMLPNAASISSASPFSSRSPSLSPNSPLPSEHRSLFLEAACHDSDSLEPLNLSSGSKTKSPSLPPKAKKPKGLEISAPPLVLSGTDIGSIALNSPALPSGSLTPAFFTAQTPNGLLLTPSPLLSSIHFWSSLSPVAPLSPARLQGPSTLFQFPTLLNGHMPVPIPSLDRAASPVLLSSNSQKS
In short: as §1

FEV = target: T5, FEV (Homo sapiens, UniProt Q99581 1-238)
T5 sequence: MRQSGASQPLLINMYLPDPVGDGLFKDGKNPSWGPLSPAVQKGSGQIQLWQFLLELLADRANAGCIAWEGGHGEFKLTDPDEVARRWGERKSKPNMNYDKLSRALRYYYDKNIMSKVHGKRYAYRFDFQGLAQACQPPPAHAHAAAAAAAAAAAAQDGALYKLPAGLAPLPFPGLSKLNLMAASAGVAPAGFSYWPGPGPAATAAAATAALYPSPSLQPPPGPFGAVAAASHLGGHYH
In short: as §1

SPIC = target: T6, SPIC (Homo sapiens, UniProt Q8N5J4 1-248)
T6 sequence: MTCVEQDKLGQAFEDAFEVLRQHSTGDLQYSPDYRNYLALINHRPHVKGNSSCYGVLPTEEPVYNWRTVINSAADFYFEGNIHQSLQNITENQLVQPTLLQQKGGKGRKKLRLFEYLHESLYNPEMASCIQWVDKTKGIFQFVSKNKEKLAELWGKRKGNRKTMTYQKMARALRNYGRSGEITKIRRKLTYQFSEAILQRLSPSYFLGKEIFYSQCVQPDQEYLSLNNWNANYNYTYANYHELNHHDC
In short: as §1

ELF4 = ELF4 (Homo sapiens, UniProt Q99607 1-663)
In short: as §1

ELK4 = target: T7, ELK4 (Homo sapiens, UniProt P28324-2 1-405)
T7 sequence: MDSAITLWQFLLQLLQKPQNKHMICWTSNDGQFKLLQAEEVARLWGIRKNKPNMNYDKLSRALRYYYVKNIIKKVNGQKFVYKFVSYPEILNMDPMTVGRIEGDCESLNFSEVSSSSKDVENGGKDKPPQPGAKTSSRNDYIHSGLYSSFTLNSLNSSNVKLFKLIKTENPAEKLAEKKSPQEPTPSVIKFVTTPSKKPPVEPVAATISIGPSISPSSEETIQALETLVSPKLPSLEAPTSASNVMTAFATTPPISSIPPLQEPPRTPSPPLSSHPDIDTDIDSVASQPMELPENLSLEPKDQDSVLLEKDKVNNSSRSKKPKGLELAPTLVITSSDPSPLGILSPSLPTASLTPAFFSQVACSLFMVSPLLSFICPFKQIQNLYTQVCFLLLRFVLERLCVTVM
In short: as §1

ETV2 = target: T8, ETV2 (Homo sapiens, UniProt O00321 1-342)
T8 sequence: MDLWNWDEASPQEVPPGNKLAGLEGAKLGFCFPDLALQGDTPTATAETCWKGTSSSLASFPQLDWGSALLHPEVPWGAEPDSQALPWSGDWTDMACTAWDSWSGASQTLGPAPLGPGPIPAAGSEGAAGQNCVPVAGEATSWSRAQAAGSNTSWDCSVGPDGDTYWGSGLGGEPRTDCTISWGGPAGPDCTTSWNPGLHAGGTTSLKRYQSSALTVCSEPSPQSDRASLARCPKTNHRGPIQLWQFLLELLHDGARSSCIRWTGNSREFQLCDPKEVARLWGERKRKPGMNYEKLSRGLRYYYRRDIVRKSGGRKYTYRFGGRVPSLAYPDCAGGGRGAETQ
In short: as §1

ETV3L = target: T9, ETV3L (Homo sapiens, UniProt Q6ZN32 1-361)
T9 sequence: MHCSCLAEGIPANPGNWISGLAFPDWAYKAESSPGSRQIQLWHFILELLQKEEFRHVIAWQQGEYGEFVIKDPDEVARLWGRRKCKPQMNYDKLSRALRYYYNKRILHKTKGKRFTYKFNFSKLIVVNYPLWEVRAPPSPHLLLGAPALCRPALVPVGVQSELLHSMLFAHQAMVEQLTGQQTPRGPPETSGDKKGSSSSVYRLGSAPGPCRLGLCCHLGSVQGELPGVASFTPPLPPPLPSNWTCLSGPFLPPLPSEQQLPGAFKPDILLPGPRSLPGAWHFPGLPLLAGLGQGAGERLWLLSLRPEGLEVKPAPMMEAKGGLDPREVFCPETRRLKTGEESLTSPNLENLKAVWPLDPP
In short: as §1

SPDEF = target: T10, SPDEF (Homo sapiens, UniProt O95238 1-335)
T10 sequence: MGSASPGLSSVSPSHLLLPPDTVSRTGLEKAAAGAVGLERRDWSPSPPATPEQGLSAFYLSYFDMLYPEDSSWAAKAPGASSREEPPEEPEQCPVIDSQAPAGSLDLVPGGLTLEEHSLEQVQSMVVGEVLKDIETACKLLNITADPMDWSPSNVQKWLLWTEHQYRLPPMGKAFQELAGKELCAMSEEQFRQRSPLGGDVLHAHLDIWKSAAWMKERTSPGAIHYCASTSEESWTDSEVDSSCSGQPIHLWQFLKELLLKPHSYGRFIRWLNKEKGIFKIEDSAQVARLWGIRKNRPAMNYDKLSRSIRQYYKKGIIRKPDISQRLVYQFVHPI
In short: as §1

ETV3 = target: T11, ETV3 (Homo sapiens, UniProt P41162-2 1-143)
T11 sequence: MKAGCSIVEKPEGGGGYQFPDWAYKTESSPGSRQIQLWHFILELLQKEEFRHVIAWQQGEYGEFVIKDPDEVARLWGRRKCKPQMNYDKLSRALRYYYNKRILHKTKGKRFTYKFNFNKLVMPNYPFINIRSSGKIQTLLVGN
In short: as §1

ELF1, sequence (P32519 whole entry): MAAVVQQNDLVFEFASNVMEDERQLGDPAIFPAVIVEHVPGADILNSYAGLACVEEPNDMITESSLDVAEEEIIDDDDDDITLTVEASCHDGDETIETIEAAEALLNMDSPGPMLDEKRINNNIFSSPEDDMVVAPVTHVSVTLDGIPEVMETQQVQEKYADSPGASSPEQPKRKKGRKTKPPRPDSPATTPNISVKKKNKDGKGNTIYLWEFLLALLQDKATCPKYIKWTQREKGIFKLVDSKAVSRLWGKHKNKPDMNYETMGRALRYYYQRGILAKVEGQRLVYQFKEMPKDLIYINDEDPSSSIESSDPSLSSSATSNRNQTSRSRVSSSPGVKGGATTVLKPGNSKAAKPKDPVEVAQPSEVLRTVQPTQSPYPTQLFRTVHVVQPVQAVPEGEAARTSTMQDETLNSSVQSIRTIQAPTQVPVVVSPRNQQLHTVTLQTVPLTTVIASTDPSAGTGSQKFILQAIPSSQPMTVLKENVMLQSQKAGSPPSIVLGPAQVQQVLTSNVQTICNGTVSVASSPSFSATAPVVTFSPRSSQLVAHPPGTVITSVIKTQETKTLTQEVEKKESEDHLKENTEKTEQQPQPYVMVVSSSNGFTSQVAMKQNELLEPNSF
ELF4, sequence (Q99607 whole entry): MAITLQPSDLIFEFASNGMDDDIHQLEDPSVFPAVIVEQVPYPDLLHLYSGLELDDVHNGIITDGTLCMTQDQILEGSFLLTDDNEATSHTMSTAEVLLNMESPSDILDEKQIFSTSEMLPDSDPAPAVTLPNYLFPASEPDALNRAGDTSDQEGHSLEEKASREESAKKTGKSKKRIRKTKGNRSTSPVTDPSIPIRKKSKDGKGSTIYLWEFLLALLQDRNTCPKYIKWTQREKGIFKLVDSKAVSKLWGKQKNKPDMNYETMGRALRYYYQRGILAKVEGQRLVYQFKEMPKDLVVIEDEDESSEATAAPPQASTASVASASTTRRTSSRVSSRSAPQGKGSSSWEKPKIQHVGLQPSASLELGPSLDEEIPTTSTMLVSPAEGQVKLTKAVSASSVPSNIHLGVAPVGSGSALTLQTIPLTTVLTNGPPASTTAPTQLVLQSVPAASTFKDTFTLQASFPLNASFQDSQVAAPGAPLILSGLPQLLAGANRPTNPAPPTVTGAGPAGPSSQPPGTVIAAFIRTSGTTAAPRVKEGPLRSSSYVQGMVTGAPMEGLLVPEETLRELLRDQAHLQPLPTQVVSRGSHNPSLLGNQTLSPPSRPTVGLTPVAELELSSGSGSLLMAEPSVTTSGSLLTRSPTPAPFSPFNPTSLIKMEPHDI

ACGCGC
binding signal (ELK1): 1.12 fold enrichment (6-mer frequency, TF over GST control)
binding signal (GABPA): 1.07 fold enrichment (6-mer frequency, TF over GST control)
binding signal (ELF1): 1.05 fold enrichment (6-mer frequency, TF over GST control)
binding signal (EHF): 1.07 fold enrichment (6-mer frequency, TF over GST control)
binding signal (ELK3): 1.04 fold enrichment (6-mer frequency, TF over GST control)
binding signal (FEV): 1.04 fold enrichment (6-mer frequency, TF over GST control)
binding signal (SPIC): 1.05 fold enrichment (6-mer frequency, TF over GST control)
binding signal (ELF4): 1.06 fold enrichment (6-mer frequency, TF over GST control)
binding signal (ELK4): 1.02 fold enrichment (6-mer frequency, TF over GST control)
binding signal (ETV2): 1.08 fold enrichment (6-mer frequency, TF over GST control)
binding signal (ETV3L): 1.09 fold enrichment (6-mer frequency, TF over GST control)
binding signal (SPDEF): 1.06 fold enrichment (6-mer frequency, TF over GST control)
binding signal (ETV3): 1.09 fold enrichment (6-mer frequency, TF over GST control)
